# Screening results: PubChem, National Center for Advancing Translational Sciences (NCATS)
# MCF10A rerep – inducers of DNA re-replication in MCF 10A breast cells. 350,000 compounds, 2.9% hits. Potency, µM (top dose mostly 46.1 µM), for inactives: top-dose activity, positive = re-replication, most hits filed as activators. MCF 10A DNA re-replication, Hoechst nuclear intensity, 48 h; further: % of control where 0% means no effect; nearly all actives have a fitted effect of over 50% in size
# SW480 rerep – inducers of DNA re-replication in SW480 colon cancer cells; AID 624297; 340,000 compounds, 1.8% hits; Potency, µM (titrated, usually from 46.1 µM), for inactives: top-dose re-replication activation, usual class: activators; SW480 DNA re-replication, Hoechst DNA content imaging, 48 h; further: % of control where 0% means no effect; nearly all actives have a fitted effect of over 55% in size
#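 Cells (250 per well) received 23 nL compound or DMSO by pin tool and were kept 48 hr at 37 C, 5% CO2. Nuclei were then stained with Hoechst for 40 min and scanned for DNA content.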
# HT1080 IDH1KD tx – toxicity to HT-1080 IDH1 knockdown cells (counter line). HT-1080 IDH1 knockdown viability, ATP luminescence, 48 h. Potency, µM (highest dose often 46.1 µM), for the others: at the highest dose activity, negative = toxicity, most hits filed as cytotoxic. 360,000 compounds, 2% hits;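 further: 0% = DMSO wells and -100% = cell-free medium wells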
#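 HT-1080-IDH1KD cells (IDH1 knocked down), 750/well in RPMI with 5% FBS, treated with compound 48 h at 37 degrees C. Viability by CellTiter-Glo luminescence, normalised to DMSO and no-cell wells; concentration-response curves classed.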
# KB-3-1 cytotox – KB-3-1 parental cell cytotoxicity | 400,000 compounds, 1.4% hits | Potency, µM (series often up to 46.1 µM), usual class: cytotoxic | KB-3-1 viability, CellTiter-Glo ATP luminescence, 72 h; further: on the % scale 0 is the no-effect control and ±100 the full control effect; nearly all actives have a fitted effect of over 60% in size
#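 Using CellTiter-Glo luminescence, growth of non-resistant KB-3-1 adenocarcinoma cells is assessed 72 h after pin-tool compound addition at 37 °C. Normalized responses across the concentration series yield fitted curves.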
# HT1080-NT tox – kills 2HG-producing HT-1080-NT fibrosarcoma cells; HT-1080-NT fibrosarcoma viability, CellTiter-Glo ATP luminescence, 48 h; Potency, µM (top dose mostly 46.1 µM), for the others: at the top dose activity, negative = less viability, most hits filed as cytotoxic; 360,000 compounds, 1.6% hits;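 further: NT is the 2HG producing partner of a matched IDH1 knockdown line; 0% = DMSO-treated cells and -100% = media-only wells without cells; nearly all actives have a fitted effect of over 55% in size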
#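 Luminescent CellTiter-Glo readout after 48 hours of compound exposure at 37 degrees C defined viability of HT-1080-NT cells. Activity was normalized to DMSO wells and cell-free media wells; concentration-response curves were fitted and assigned curve classes.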
# KB-V1 MDR tox – kills drug-selected multidrug resistant KB-V1 cells; Potency, µM (series often up to 46.1 µM), actives largely listed as cytotoxic; KB-V1 MDR cells viability, CellTiter-Glo, 72 h; 400,000 compounds, 3.4% hits; further: on the % scale 0 is the no-effect control and ±100 the full control effect; nearly all actives have a fitted effect of over 60% in size
#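 Potencies derive from concentration-effect curves fitted to normalized luminescence (CellTiter-Glo) of KB-V1 cells treated for 72 h at 37 degrees C in phenol-red-free DMEM containing 10% FBS.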
# Starred values were filed as active, the others as inactive; i = inactive; ? = inconclusive; . = no result given; ! = not active in a repeat. Sampled rows, rich in hits. Any-hit rate of the full collection: about 7.9%. The call rests on the fitted dose curve; in most records, active means well fitted curve in the direction sought with a large enough effect; inconclusive means small, poorly fitted or top-dose-only effect, or another doubt; inactive means no such curve, though single readings can be large; an effect the other way counts as inactive or inconclusive. Potency means the concentration at half of the fitted maximal effect.
SMILES,MCF10A rerep,SW480 rerep,HT1080 IDH1KD tx,KB-3-1 cytotox,HT1080-NT tox,KB-V1 MDR tox
COCCCn1cc(CN2CC(N3CCN(CCN(C)C)CC3)CS2(=O)=O)nn1 (configuration not stated),.,.,24%,i,26%,i
CCc1ccc(NC(=O)c2nn(-c3ccc(OC)cc3)c(=O)c3c2c2ccccc2n3C)cc1,.,.,.,i,.,i
CN1CCc2c(c3ccccc3n2Cc2ccccc2)C1,23%,?,16µM*!,?,?,?
O=C(COC(=O)c1cc([N+](=O)[O-])ccc1Cl)NCCc1ccccc1,2%,-3%,16%,i,0%,i
CC(=O)Nc1ccc(NC(=O)CCCN2C(=O)c3ccccc3C2=O)cc1,0%,1%,3%,i,4%,i
O=C(Nc1ccc(F)cc1F)c1ccc2c(c1)[nH]c(=O)n2Cc1ccc(F)cc1,5.8µM*,-42%,-19%,i,-13%,i
COc1cc(/C=C2\SC(N3CCc4ccccc4C3)=NC2=O)cc(OC)c1OC,?,-5%,10%,?,1%,2.3µM*
CC(C)=CC(=O)OCC(=O)Nc1ccc(Cl)cn1,2%,0%,18%,i,22%,?
COc1ccc(C)cc1NC(=O)CO/N=C(\N)CC(=O)Nc1ccccc1OC,-3%,-4%,3%,i,5%,i
CC(C)SC1=NC(C)(C)C=C(/C=C/c2ccc(Cl)cc2Cl)N1,8.2µM*,?,?,?,?,i
COc1ccccc1NS(=O)(=O)c1cccc(C(=O)N/N=C/c2ccc3c(c2)OCCO3)c1,7%,0%,2%,i,8%,?
Cc1ccc(C)c(Cn2c(=O)n(Cc3ccccc3)c(=O)c3sc4ccccc4c32)c1,.,.,.,i,.,i
CCC(C)c1ccccc1N1CC(C(=O)NCCC2=CCCCC2)CC1=O (configuration not stated),-5%,2%,1%,i,-2%,23µM*
CCN(CC)c1ccc(NC(=O)CCCN2C(=O)C(c3ccccc3)Oc3cccnc32)c(C)c1 (configuration not stated),.,.,.,i,.,i
C/C(=N/NC(=O)CN(c1ccccc1)S(=O)(=O)c1ccccc1)c1ccccc1O,-1%,16µM*,?,?,?,i
N#Cc1ccccc1C[C@H](N)C(=O)NC[C@H]1O[C@@H](n2ccc(N)nc2=O)[C@H](O)[C@@H]1O,.,.,5%,i,15%,i
CC(C)(C#CC(O)(c1ccccc1)c1ccccc1)N1CCCC1,0.82µM*,-7%,-1%,i,-2%,i
CCn1c(=O)cc(SCC(=O)NCc2ccc(C)o2)c2ccccc21,21µM*,-2%,?,i,-29%,?
CC[C@@H]1C(c2ccccc2)=NN(c2ccc(Br)cc2)[C@H]1C(=O)N1CCOC1=O,9.2µM*,12%,-18%,i,-13%,i
O=C1CCCC2=C1C1(CCCC1)N=C(Nc1nc3ccccc3s1)N2,?,-3%,12%,i,10%,i
CCCCNC(=O)c1cccc(-n2cnc3cccnc32)c1C,.,.,.,i,.,i
CC(C)(C)c1ccc(OCC(=O)Nc2ccc(S(=O)(=O)Nc3ncccn3)cc2)cc1,.,.,.,i,.,i
C(=C\c1ccncc1)/c1ccccc1,5%,-8%,19%,i,24%,i
COc1cccc(-n2nnnc2SCC(=O)NC2CCCCC2)c1,9%,2%,7%,i,0%,i
Cc1nc(Nc2ncc(C(=O)Nc3c(C)cccc3Cl)s2)cc(N2CCN(CCO)CC2)n1,19µM*,17µM*,.,?,.,i
SMILES,MCF10A rerep,SW480 rerep,HT1080 IDH1KD tx,KB-3-1 cytotox,HT1080-NT tox,KB-V1 MDR tox
Cc1cccc(OCCNC(=O)c2cccc(Oc3ccc(C(F)(F)F)cc3[N+](=O)[O-])c2)c1,-2%,3%,-8%,18µM*,-4%,9.2µM*
Cc1ccc(NC(=O)c2ccc(N/N=C/c3cccc(O)c3)c([N+](=O)[O-])c2)cc1,?,-3%,7.3µM*,?,7.3µM*,?
C[C@H](CO)N1C[C@H](C)[C@@H](CN(C)C(=O)Cc2ccccc2)OCCCC[C@H](C)Oc2ccc(NC(=O)NC3CCCCC3)cc2C1=O,.,.,-16%,i,-26%,?
Cc1ccccc1C(=O)NC1CCN(Cc2nnnn2Cc2ccc(F)cc2)CC1,2%,-6%,-2%,i,5%,21µM*
Cc1cc(C)cc(OCCSc2nc3ccc(NC(=O)c4cccs4)cc3s2)c1,.,.,.,i,.,i
Cn1c(=O)c2c(nc(NCc3ccccc3)n2CCCc2ccccc2)n(C)c1=O,?,-6%,-15%,?,-7%,2.9µM*
NC(N)=NCCCS(=O)(=O)Nc1ccc(Nc2c3ccccc3nc3cc([N+](=O)[O-])ccc23)cc1,3%,-1%,17%,15µM*,9%,?
COc1ccc(-n2cnnc2SCC(=O)c2cc(C)n(Cc3cccs3)c2C)cc1,?,-4%,1%,i,-4%,i
CC(C)N=c1scc(-c2cccs2)n1/N=C/c1ccc(O)c(O)c1O,?,?,16µM*,?,?,i
CCNC(=S)Nc1ccc(C)c(S(=O)(=O)Nc2ccccc2OC)c1,17%,-4%,-10%,i,7%,i
CCCCOc1ccc(NC2=NC3(CCCCC3)N=C(N)N2)cc1,?,4%,?,15µM*,?,i
Cc1cccc(C(=O)Nc2ccc(OCc3cc(=O)n4ccsc4n3)cc2)c1,.,.,.,i,.,?
Cc1ccc(NC(=O)c2ccco2)cc1C,-24%,-32%,-2%,i,5%,i
Cc1cccc(-c2nnn3c2nc(NCCc2ccc(S(N)(=O)=O)cc2)c2ccccc23)c1,5.2µM*,2.3µM*,-14%,i,-5%,i
CCCc1c(-c2ccccc2)ncn1Cc1ccccc1OC,.,.,?,?,-27%,18µM*
CC1Cc2nc(SCC(=O)NCC3CCCO3)n(-c3ccccc3)c(=O)c2S1 (configuration not stated),.,.,10%,i,1%,i
O=C(N/N=C/c1ccc2c(c1)OCO2)c1ccc(COCC(F)(F)C(F)F)cc1,?,6.5µM*,1.3µM*,8.2µM*,1µM*,i
O=C(/C=C/c1cccc(Br)c1)N1CCN(c2cccc(C(F)(F)F)c2)CC1,?,?,-19%,i,-18%,?
C=CS(=O)(=O)N(Cc1ccccc1Br)[C@H](CO)CC(C)C,15%,?,-20%,23µM*!,-12%,?
